Compound activity: PubChem, National Center for Advancing Translational Sciences (NCATS)
NS1 inh = influenza NS1 inhibition; Potency, µM (series often up to 46.1 µM); hit rate 0.4% among 270,000; AID 2326; further: actives are rising curves; nearly all actives have a fitted effect of over 50% in size
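OD600 was taken as the measure of yeast growth restored by compound in an NS1-expressing S. cerevisiae strain. Cells had been washed out of glucose medium and diluted 1:100 into galactose -URA medium, pH 6.0.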
Pf growth 96h = P. falciparum growth inhibition at 96 hours; AID 504834; Potency, µM (top dose mostly 28.7 µM), actives largely listed as inhibitors; hit rate 6.9% among 320,000; P. falciparum luciferase reporter growth, 96 h; active means well fitted inhibition curve with a large enough effect; inconclusive means small, poorly fitted or top-dose-only effect, or another doubt; inactive means no such curve, though single readings can be large or run the other way
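P. falciparum expressing integrated firefly luciferase grown in erythrocytes (2% hematocrit, 0.05% parasitemia final) with compounds for 96 hours at 37 C, 5% CO2. Growth inhibition read as loss of luminescence after adding luciferase detection reagent.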
Pf growth 48h = inhibits P. falciparum growth in the first generation, 48 h | AID 504832 | Potency, µM (top dose mostly 28.7 µM), usual class: inhibitors | hit rate 5.9% among 310,000 | P. falciparum luciferase growth in erythrocytes, 48 h; active means well fitted inhibition curve with a large enough effect; inconclusive means small, poorly fitted or top-dose-only effect, or another doubt; inactive means no such curve, though single readings can be large or run the other way
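Here the parasites carry a stable luciferase gene and grow inside erythrocytes in Albumax-based RPMI medium with compound for one erythrocytic cycle. Activity is scored as loss of luminescent signal.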
CHX counter = counter-screen hit for Shiga toxin inhibitors, cycloheximide; hit rate 12% among 300,000; cell reporter, cycloheximide protein synthesis inhibition counterscreen; max response, %; in the data active means max response mostly above about 13%, no sharp cut-off; inactive means mostly below about 14%; further: read at 38.3 µM for the half of the compounds with a filed dose
SARS PLpro yeast = inhibitors of SARS-CoV papain-like protease in yeast; S. cerevisiae expressing SARS-CoV PLpro, growth rescue; Potency, µM (titrated, usually from 32.9 µM), most hits filed as activators; hit rate 0.19% among 330,000; AID 485353; further: nearly all actives have a fitted effect of over 55% in size
Shiga toxin inh = Shiga toxin inhibition; AID 2315; Vero cells, Shiga toxin protein synthesis inhibition reporter; inhibition, % at 38.7 µM; hit rate 9.2% among 290,000; in the data active means inhibition mostly above about 28%, no sharp cut-off; inactive means mostly below about 43%
A number is an active result; . = inactive; ? = inconclusive; / = not tested or not shown; [ ] = remark or other dose. The list is not random: actives were taken first. Their share in the collection is about 21%. Unless noted, the call rests on the fitted dose curve.

SMILES | NS1 inh | Pf growth 96h | Pf growth 48h | CHX counter | SARS PLpro yeast | Shiga toxin inh
CCOc1cc(CNc2ccc(OC)cc2)cc(Br)c1OCC(=O)NC(C)(C)C | . | 9.3µM | ? | . | . | .
O=C(NCc1cccc(F)c1)c1ccc(N2C(=O)Cn3c(cc4sccc43)C2=O)cc1 | ? | . | . | . | . | .
Cc1cccc(NC(=O)NCCCCc2ccccc2)c1 | . | ? | ? | . | . | 23
O=C(CN1C(=O)NC2(CCCCCC2)C1=O)N1CCCCC1 | / | . | . | / | . | /
C[C@@H]1O[C@@H](OC2O[C@@H](COc3cc(O)c4c(=O)cc(-c5ccc(O)cc5)oc4c3)[C@@H](O)[C@@H](O)[C@@H]2O)[C@H](O)[C@H](O)[C@H]1O (stereo partly drawn) | / | / | / | . | / | .
COc1ccc(NC(=O)c2cc3ccccc3o2)cc1 | . | ? | . | 39 | . | 94
Nc1cccc(-c2nc3ncccc3o2)c1 | . | . | . | 31 | . | 56
CC(=O)NC(c1cc(Cl)c2cccnc2c1O)C1CC1 (stereo not drawn) | / | 13µM | 4.1µM | / | ? | /
Cc1ccc(S(=O)(=O)N(C)c2c(C)ccc(S(N)(=O)=O)c2C)cc1 | . | . | . | . | . | .
COc1ccc(/C=N/NC(=O)c2ccoc2C)cc1O | . | . | . | 57.7 | . | 57.3
Cc1ccc(CN2CCN(/N=C/c3cc(Br)ccc3O)CC2)cc1 | . | . | . | . | . | .
O=C(CN1C(=O)NC2(CCCC2)C1=O)Nc1cc(Cl)ccc1N1CCCCC1 | . | 13µM | ? | . | . | .
Cc1nnc(NC(=O)c2ccccc2Br)s1 | . | . | . | 24 | ? | .
CCC(C)(C)NC(=O)C1CC(=O)N(CCc2ccc(F)cc2)C1 (stereo not drawn) | . | . | . | . | . | .
CC1(C)CC(=O)C(C=Nc2ccc(O)cc2)=C(O)C1 | . | . | . | 18 | . | 36
Cc1ccc(S(=O)(=O)N2CCN(C(=O)c3ccc(S(=O)(=O)N4CCCC4)cc3)CC2)cc1 | . | 7.38µM | ? | . | . | .
COc1ccc(CCNC(=O)COc2ncnc3ccccc23)cc1 | / | . | . | . | . | .
Cc1ccc(-c2cc(C(=O)Nc3cccnc3)[nH]n2)c(O)c1C | . | . | ? | 38.8 | . | 100.4
S=C(NCc1ccc(Cl)cc1)Nc1ccc(Cl)cc1Cl | . | ? | . | . | . | .
COc1ccc(N=C(C)C2=C(O)COC2=O)cc1 | . | 0.329µM | / | . | . | .
CC(Oc1ccc(Cl)cc1)C(=O)N(C)CC(=O)Nc1ccc(N2CCOCC2)cc1 (stereo not drawn) | . | . | . | . | . | .
c1ccc(-c2cc(-c3ccccc3)on2)cc1 | . | . | . | 35 | . | 67
COc1ccc2c(c1)C(=O)N1[C@H]3c4cc(OC)ccc4OC[C@@H]3[C@H](c3ccccc3)[C@]1(C)C(=O)N2 | / | ? | 13µM | / | . | /
O=C(Nc1cccc(Cl)c1)c1ccc(Cn2cc(Cl)cn2)cc1 | . | . | . | 15 | . | 79
CC(C)Oc1ccc(C(=O)NC2(C(F)(F)F)NC(=O)N(CCCc3ccccc3)C2=O)cc1 (stereo not drawn) | . | . | . | . | . | .
SMILES | NS1 inh | Pf growth 96h | Pf growth 48h | CHX counter | SARS PLpro yeast | Shiga toxin inh
COCc1nnc(NC(=O)c2ccco2)s1 | . | / | . | . | . | .
COc1ccc(NC(=O)NCCc2cccc(Cl)c2)cc1OC | . | . | ? | 34.4 | . | .
O=C(Nc1ccc2c(c1)OCO2)c1c(F)c(F)c(F)c(F)c1F | . | / | . | . | . | .
Cn1c(C(=O)N2CCCC(C(=O)c3ccc(C(F)(F)F)cc3)C2)cc(=O)n(C)c1=O (stereo not drawn) | . | ? | . | . | . | .
CNC1=C([N+](=O)[O-])CC([N+](=O)[O-])=C(N2CCNCC2)N1C | / | . | . | . | . | .
CC(C)(C)c1ccc(NC(=O)c2ccccc2)c([N+](=O)[O-])c1 | / | ? | . | 35 | . | 122
O=C(CCC1CCCN(C(=O)c2ccc3c(c2)OCO3)C1)NCc1ccc(F)c(F)c1 (stereo not drawn) | . | ? | ? | 15 | . | 41
COc1ccccc1CNC(=O)C1CCCN(S(=O)(=O)c2ccc3c(c2)C(C)(C)C(=O)N3C)C1 (stereo not drawn) | . | . | ? | . | . | .
O=C(NCCN1CCCc2ccccc21)C1CCC(=O)N(CCc2ccccc2)C1 (stereo not drawn) | . | . | . | . | . | .
COc1ccc(S(=O)(=O)NCCC(C)C)cc1C | . | . | / | . | . | .
COCc1cc(=O)n2[nH]c(-c3ccc(C)cc3)cc2n1 | . | . | / | 37.2 | . | 71.7
COc1ccc(C2(C(=O)NCCCN(C)C)CCOCC2)cc1 | . | . | . | . | . | .
COc1ccccc1CN1CC(C(=O)N(C)CCc2nc3ccc(F)cc3[nH]2)CCC1=O (stereo not drawn) | . | 10µM | . | . | . | .
CCC(C)[C@H](NC(=O)Nc1ccc(C(C)=O)cc1)C(=O)OC (stereo partly drawn) | . | . | . | . | . | .
CCCCOc1ccc(C(=O)NCC(=O)NCC(c2cccs2)N2CCOCC2)cc1 (stereo not drawn) | / | . | ? | / | . | /
O=C(O)CC/C(=C\c1ccc(N2CCOCC2)c([N+](=O)[O-])c1)c1nc2ccccc2s1 | . | . | . | 11 | . | .
COc1ccc(CCNC(=O)CSc2nn(-c3ccccc3)c(=S)s2)cc1OC | . | ? | 10µM | . | . | .
CCCN(CCC)S(=O)(=O)c1ccc(C)cc1 | . | . | . | . | . | .
CN(CCC(=O)c1ccccc1)CCC(=O)c1ccccc1 | . | . | . | . | . | .
COc1ccc2oc(=O)c(C(=O)Nc3cccc(C)c3)cc2c1 | . | . | . | 43 | . | 49
CC(NC(=O)Cn1cccc1C(=O)c1ccccc1)c1ccc2c(c1)OCCO2 (stereo not drawn) | / | . | . | . | . | .
O=C(NCc1ccncc1)c1ccc(Br)cc1 | . | . | . | . | . | .
O=C1NC(=O)N(Cc2ccccc2)C(=O)/C1=C\c1ccco1 | / | . | . | . | . | .
Cc1nc2ccc(NC(=O)C3CCN(S(=O)(=O)c4cccs4)CC3)cc2s1 | . | 9.3µM | ? | . | . | .
O=C(NCc1ccccn1)Nc1ccccc1C(F)(F)F | . | . | . | 15 | . | .
SMILES | NS1 inh | Pf growth 96h | Pf growth 48h | CHX counter | SARS PLpro yeast | Shiga toxin inh
C=CCn1c(SCC(=O)N2CCc3ccccc3C2)nc2sc(C)cc2c1=O | . | ? | ? | . | . | .
COc1ccc(-n2c(SCCC#N)nnc2-c2cc(Cl)ccc2OC)cc1Cl | . | / | . | . | . | .
CCOc1ccc(N2CC(C(=O)Nc3ccc(S(=O)(=O)Nc4nccs4)cc3)CC2=O)cc1 (stereo not drawn) | . | . | . | . | . | .
CCOC(=O)C1CCN(C(=O)C2CCCN2S(=O)(=O)c2ccc(Cl)cc2)CC1 (stereo not drawn) | . | 10µM | . | . | . | .
CCCN1C(=O)c2ccccc2NC1c1ccc(O)c(OCC)c1 (stereo not drawn) | . | . | ? | . | . | .
CCCCc1ccc(NC(=S)NCC2CCCO2)cc1 (stereo not drawn) | / | .[5.75 µM] | . | 8.8 | . | 32.8
Cc1ccc(C)c(S(=O)(=O)Nc2ccc(C(=O)N3CC(C)OC(C)C3)cc2)c1 (stereo not drawn) | / | . | . | / | . | /
Cc1cc(C)c2cc(CN(CCO)C(c3nnnn3Cc3ccc(F)cc3)C(C)C)c(=O)[nH]c2c1 (stereo not drawn) | . | 12µM | ? | . | . | .
Oc1ccccc1/C=N/Nc1nn[nH]n1 | . | . | . | . | . | .
Cc1cc(Cl)ccc1OCC(=O)NNC(=O)c1ccco1 | . | . | . | 35 | . | 35
O=C(COC(=O)c1cccs1)c1ccc2c(c1)OCCO2 | . | . | / | . | . | .
